HEK293 viab – cell viability loss counter-screen | HEK-293-SNCA-luc viability, GF-AFC fluorescence, 24 h | Potency, µM (titrated, usually from 57.1 µM), without a hit: at the highest dose activity change, negative = cytotoxicity, actives largely listed as cytotoxic | 150,000 tested, 0.12% active;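 note: potency is the fitted concentration of half-maximal effect; 0% = DMSO-treated cells and -100% = medium-only wells without cells; nearly all actives have a fitted effect of over 30% in size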
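HEK-293-SNCA-luc cells (1500/well) plated 24 h, then exposed 24 h to a dilution series; GF-AFC added 30 min at 37C, fluorescence 405/540 nm; normalised to medium-only and DMSO wells, Hill fit.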
SNCA expr inhib – SNCA gene expression inhibition; HEK-293 SNCA-luciferase knock-in, luminescence, 24 h; Potency, µM (series often up to 57.2 µM), for the others: at the highest dose activity change, negative = inhibition, hits mostly inhibitors; 140,000 tested, 0.17% active; AID 1671194;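 note: potency is the fitted concentration of half-maximal effect; plate controls were DMSO cells for no effect and cell-free wells for full effect; nearly all actives have a fitted effect of over 45% in size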
KDM5B inhibitor – inhibitors of human KDM5B histone demethylase. Potency, µM (titrated, usually from 57.7 µM), hits mostly inhibitors. Q9UGL1. KDM5B demethylase, FDH-coupled NADH fluorescence (FDH is formaldehyde dehydrogenase). 220,000 tested, 2.6% active; note: potency is the fitted concentration of half-maximal effect; 0% is about no effect; nearly all actives have a fitted effect of over 70% in size
Target sequence (Q9UGL1 whole entry, looked up): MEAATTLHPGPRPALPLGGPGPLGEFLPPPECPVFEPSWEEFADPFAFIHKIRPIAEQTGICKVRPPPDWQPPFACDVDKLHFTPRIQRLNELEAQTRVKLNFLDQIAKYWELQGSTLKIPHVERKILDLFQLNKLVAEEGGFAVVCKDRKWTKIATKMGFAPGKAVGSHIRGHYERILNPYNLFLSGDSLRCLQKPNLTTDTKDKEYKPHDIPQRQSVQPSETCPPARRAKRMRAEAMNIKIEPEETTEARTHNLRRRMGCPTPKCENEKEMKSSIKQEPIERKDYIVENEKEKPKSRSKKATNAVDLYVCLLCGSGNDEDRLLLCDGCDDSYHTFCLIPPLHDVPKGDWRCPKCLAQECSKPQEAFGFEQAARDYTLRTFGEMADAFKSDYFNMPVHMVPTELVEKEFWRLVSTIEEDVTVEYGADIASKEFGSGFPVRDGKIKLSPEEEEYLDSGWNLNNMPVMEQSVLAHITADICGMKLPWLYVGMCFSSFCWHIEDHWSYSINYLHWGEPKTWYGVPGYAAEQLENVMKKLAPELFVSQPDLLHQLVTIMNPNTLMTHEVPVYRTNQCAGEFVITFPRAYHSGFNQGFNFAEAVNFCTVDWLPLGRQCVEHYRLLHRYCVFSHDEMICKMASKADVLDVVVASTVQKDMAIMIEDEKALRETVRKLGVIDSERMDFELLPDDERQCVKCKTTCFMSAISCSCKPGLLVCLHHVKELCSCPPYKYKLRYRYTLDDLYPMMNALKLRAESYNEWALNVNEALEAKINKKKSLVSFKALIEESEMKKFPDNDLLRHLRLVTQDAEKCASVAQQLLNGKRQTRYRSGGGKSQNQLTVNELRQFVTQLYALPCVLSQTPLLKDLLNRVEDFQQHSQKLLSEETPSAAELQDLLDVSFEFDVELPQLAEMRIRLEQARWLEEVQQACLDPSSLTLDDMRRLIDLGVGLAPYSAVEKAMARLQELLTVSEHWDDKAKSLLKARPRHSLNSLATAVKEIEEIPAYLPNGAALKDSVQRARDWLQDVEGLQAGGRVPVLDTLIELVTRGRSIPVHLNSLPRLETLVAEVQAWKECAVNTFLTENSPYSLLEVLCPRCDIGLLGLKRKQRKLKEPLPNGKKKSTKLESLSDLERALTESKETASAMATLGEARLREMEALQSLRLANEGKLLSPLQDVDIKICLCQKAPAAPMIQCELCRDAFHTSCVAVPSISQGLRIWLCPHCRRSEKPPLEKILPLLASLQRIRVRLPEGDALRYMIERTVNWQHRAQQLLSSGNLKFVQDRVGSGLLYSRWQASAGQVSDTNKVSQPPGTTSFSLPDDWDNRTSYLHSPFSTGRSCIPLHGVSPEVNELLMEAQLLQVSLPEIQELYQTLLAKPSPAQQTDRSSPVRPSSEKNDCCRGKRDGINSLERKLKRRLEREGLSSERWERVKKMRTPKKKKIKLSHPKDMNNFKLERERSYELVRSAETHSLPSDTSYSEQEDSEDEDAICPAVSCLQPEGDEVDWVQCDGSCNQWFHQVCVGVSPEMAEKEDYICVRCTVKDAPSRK
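Coupled FDH/NAD⁺ fluorescence readout. KDM5BΔAP 200 nM final; compound titration, 10 min RT preincubation; substrate mix 12.5 µM H3K4me3, 25 µM 2-OG, 50 µM Fe(II), 100 µM ascorbate, 0.25 mM NAD⁺, 0.25 U/mL FDH; ΔRFU over 30 min.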
IP6K1 inhibitor – inhibitors of human IP6K1; Q92551; 140,000 tested, 0.81% active; IP6K1 kinase, ADP-Glo luminescence, 2 h; active compounds read low; activity change, % (series mostly up to about 58 µM); in the data active = activity change below about -25%; note: % is set by controls: 0 for no effect and ±100 for the full control effect
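ADP-Glo luminescence measures ADP made by human IP6K1 during a 2 h RT reaction with ATP/IP6 (mix at 1.3 mM/130 uM); top library doses 57.5 and 19.1 uM final.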
* marks the source's active call; other numbers are inactive results; ! = not confirmed by another sample; [ ] = another dose, or the depositor's remark. The list is not random: actives were taken first. Their share in the collection is about 2.9%. Unless noted, calls come from the whole dose curve; as a rule, active = well fitted curve in the direction sought with a large enough effect; inconclusive = small, poorly fitted or top-dose-only effect, or another doubt; inactive = no such curve, though single readings can be large; an effect the other way counts as inactive or inconclusive.

Results for COc1ccc(C)cc1NC(=O)N1CCN(C)C2(CCC(=O)N(C)CC2)C1 (centres undefined) ?
HEK293 viab: -5%; SNCA expr inhib: 12%; KDM5B inhibitor: inactive; IP6K1 inhibitor: 34

Results for Cc1nnc(NC2CC(c3cc(=O)[nH]c(C4CC4)n3)C2)c2ccccc12 (centres undefined) ?
HEK293 viab: -5%; SNCA expr inhib: 5%; KDM5B inhibitor: inactive; IP6K1 inhibitor: 8

Results for c1cc(CN2CCOCC2)cc(-c2cnn3ccccc23)c1 ?
HEK293 viab: 2%; SNCA expr inhib: 7%; KDM5B inhibitor: 32µM*; IP6K1 inhibitor: -15

Results for Cc1nc(NCCN2CCOC2=O)c2sccc2n1 ?
HEK293 viab: 5%; SNCA expr inhib: -25%; KDM5B inhibitor: inactive; IP6K1 inhibitor: 7

What do the screens show for `CC(=O)Oc1cccc(O)c1`?
HEK293 viab: -16%[23.9 µM]; SNCA expr inhib: -47%[25.6 µM]; IP6K1 inhibitor: 35

How did CN(C)C(=O)c1cc(-c2ccc(S(C)(=O)=O)cc2)c2cnn(C)c2n1 do in these assays?
HEK293 viab: 3%; SNCA expr inhib: -1%; KDM5B inhibitor: 79µM*; IP6K1 inhibitor: -2

How did COc1cccc(-c2nc(N3CCOCC3)cc3c2CN(Cc2ccccc2)C3=O)c1OC do in these assays?
HEK293 viab: -2%; SNCA expr inhib: -2%; KDM5B inhibitor: 32µM*; IP6K1 inhibitor: 8

Results for COc1ccc([C@H]2C[C@@H](O)[C@@H](O)[C@@H]2NC(=O)c2nc3ccccc3s2)cc1 ?
HEK293 viab: -12%[87.6 µM]; SNCA expr inhib: 33%[87.6 µM]; KDM5B inhibitor: inactive; IP6K1 inhibitor: 1

Results for Cc1nnc(-c2cc(Nc3cccc(N(C)C)c3)ccn2)n1Cc1ccccc1 ?
HEK293 viab: 12%[87.6 µM]; SNCA expr inhib: 52%[87.6 µM]; KDM5B inhibitor: 32µM*; IP6K1 inhibitor: 0

What do the screens show for `COc1cccc(-c2nccc(NCc3cccc(C)c3)n2)c1`?
HEK293 viab: 2%; SNCA expr inhib: 116%

What do the screens show for `COc1cc2c(cc1OC)C(C[C@H]1CN(C(=O)c3cccn3C)CC[C@H]1CC(=O)O)=NCC2`?
HEK293 viab: 8%; SNCA expr inhib: -27%; KDM5B inhibitor: 32µM*; IP6K1 inhibitor: 2

How did CCCCNC(=O)Cc1csc2nc(C)c(-c3cc(C)n(-c4ccccc4CC)n3)c(=O)n12 do in these assays?
HEK293 viab: -14%; SNCA expr inhib: -15%; KDM5B inhibitor: 32µM*; IP6K1 inhibitor: 9

How did COc1ccc(-c2ccnc(N[C@H]3CO[C@H]4[C@@H]3OC[C@@H]4NC(=O)CCC(=O)O)n2)cc1 do in these assays?
HEK293 viab: 4%[87.6 µM]; SNCA expr inhib: 1%[87.6 µM]; KDM5B inhibitor: inconclusive; IP6K1 inhibitor: -8

How did COc1ccc(-c2nc3c(c(-c4ccccc4)n2)CN(C(C)=O)CC3)cc1 do in these assays?
HEK293 viab: 10%; SNCA expr inhib: 26%; KDM5B inhibitor: 28µM*; IP6K1 inhibitor: -10

Results for CNC(=O)c1ccc(Nc2ncc(C(F)(F)F)c(NCc3nccnc3N(C)S(C)(=O)=O)n2)cc1 ?
HEK293 viab: inconclusive; SNCA expr inhib: 21µM*; IP6K1 inhibitor: -4

What do the screens show for `CCOc1ccc(C2Cn3nnc(-c4nc(-c5ccccc5OCC)no4)c3CO2)cc1` (centres undefined)?
HEK293 viab: 2%; SNCA expr inhib: -28%; KDM5B inhibitor: 25µM*; IP6K1 inhibitor: -2

How did c1ccc(-c2nc3ccncc3[nH]2)nc1 do in these assays?
HEK293 viab: 0%[87.6 µM]; SNCA expr inhib: -23%[87.6 µM]; KDM5B inhibitor: 126µM*!; IP6K1 inhibitor: 1

Results for O=C(O)[C@@H]1CN(Cc2ccccc2)C[C@@H]1C(=O)N1CCN(c2ccccn2)CC1 ?
HEK293 viab: -16%; SNCA expr inhib: 7%; KDM5B inhibitor: 22µM*; IP6K1 inhibitor: 4

Results for CCOc1cccc(CN(C)Cc2cn[nH]c2-c2ccc(F)cc2)c1O ?
HEK293 viab: -1%; SNCA expr inhib: -5%; KDM5B inhibitor: inconclusive; IP6K1 inhibitor: 0

How did CC1(CCCCN2CCOCC2)COc2ccc(C(=O)Nc3ccc(Cl)cc3)cc2N1 (centres undefined) do in these assays?
HEK293 viab: 4%; SNCA expr inhib: -5%; KDM5B inhibitor: 25µM*; IP6K1 inhibitor: 3

Results for O=C1c2cc(N3CCOCC3)nc(-c3cccc(CO)c3)c2CN1c1ccccc1 ?
HEK293 viab: -12%[87.6 µM]; SNCA expr inhib: 27%[87.6 µM]; KDM5B inhibitor: 35µM*; IP6K1 inhibitor: 12

How did CN1Cc2cccn2CC1CNC(=O)NC1CCCCC1 (centres undefined) do in these assays?
HEK293 viab: -7%; SNCA expr inhib: 2%; KDM5B inhibitor: 28µM*; IP6K1 inhibitor: -5

How did NC1CCc2nn(CC(=O)N3CCCN(c4ncccn4)CC3)c(=O)n2CC1 (centres undefined) do in these assays?
HEK293 viab: -3%; SNCA expr inhib: 6%; KDM5B inhibitor: 28µM*; IP6K1 inhibitor: -9

Results for O=C(C1CCCN(c2nc3ncccc3o2)C1)N1CCN(c2ncccn2)CC1 (centres undefined) ?
HEK293 viab: -2%; SNCA expr inhib: 28%; KDM5B inhibitor: 25µM*; IP6K1 inhibitor: 6

What do the screens show for `O=C(NCc1cccs1)c1nc2cccnc2n(CCc2ccccc2)c1=O`?
HEK293 viab: -15%; SNCA expr inhib: 10%; IP6K1 inhibitor: -1

What do the screens show for `Cn1ncc(CN2CCCC23CCN(c2ccc(C(F)(F)F)cn2)CC3)c1C1CC1`?
HEK293 viab: -11%; SNCA expr inhib: 7%; KDM5B inhibitor: 22µM*; IP6K1 inhibitor: 9

What do the screens show for `CN(C)c1cccc(-c2nc(N3CCOCC3)cc3c2CN(Cc2cnn(C)c2)C3=O)c1`?
HEK293 viab: -9%[87.6 µM]; SNCA expr inhib: -6%[87.6 µM]; KDM5B inhibitor: inactive; IP6K1 inhibitor: 10

What do the screens show for `O=C(NCc1cccnc1)c1nc(-c2ccc(Cl)cc2)c2ccccn12`?
HEK293 viab: -1%; SNCA expr inhib: -1%; KDM5B inhibitor: 28µM*; IP6K1 inhibitor: 15

Results for N#CC1CCN(C(=O)c2cc(Br)cn3ccnc23)CC1 ?
HEK293 viab: 2%[87.6 µM]; SNCA expr inhib: -12%[87.6 µM]; KDM5B inhibitor: 40µM*; IP6K1 inhibitor: 2

Results for Cc1noc([C@@H]2CN(S(=O)(=O)c3cccnc3)C[C@H]2C(N)=O)n1 ?
HEK293 viab: 6%; SNCA expr inhib: 12%; KDM5B inhibitor: inactive; IP6K1 inhibitor: 6

How did COCCn1cnc2ccc(-c3ccc(F)c(Cl)c3)nc2c1=O do in these assays?
HEK293 viab: -4%[87.6 µM]; SNCA expr inhib: 35%[87.6 µM]; KDM5B inhibitor: 32µM*; IP6K1 inhibitor: 5

What do the screens show for `CCOc1ccc(N(CC)S(=O)(=O)N2CCCC(C(=O)Nc3cc(Cl)ccc3C)C2)cc1` (centres undefined)?
HEK293 viab: -7%; SNCA expr inhib: inconclusive; KDM5B inhibitor: inactive; IP6K1 inhibitor: 17

Results for O=C(CN1CC2CC(C1)[C@H]1CCCC(=O)N1C2)NCCCN1CCc2ccccc2C1 (some centres undefined) ?
HEK293 viab: 7%; SNCA expr inhib: -17%; KDM5B inhibitor: inconclusive; IP6K1 inhibitor: 38

What do the screens show for `O=C(Cc1c[nH]c2ncc(-c3ccc(Oc4ccccc4)cc3)cc12)NCc1cccnc1`?
HEK293 viab: inconclusive; SNCA expr inhib: inconclusive; KDM5B inhibitor: inconclusive; IP6K1 inhibitor: -15

Assay outcomes from PubChem.
